What was measured:
Assay in all cases: PBM; 200 nM protein, PBS
Settings in all cases: dsDNA, one strand shown
HESX1 [1] = molecular target: HESX1 (Homo sapiens, UniProt Q9UBX0 95-180, R165K)
SHOX [2] = molecular target: SHOX (Homo sapiens, UniProt O15266 103-189)
ALX4 = ALX4 (Homo sapiens, UniProt Q9H161 200-286, Q225E)
HESX1 [3] = molecular target: HESX1 (Homo sapiens, UniProt Q9UBX0 95-180)
MSX2 = MSX2 (Homo sapiens, UniProt P35548 130-214, R199I)
ALX1 [4] = molecular target: ALX1 (Homo sapiens, UniProt Q15699 118-204, L144V)
Sequence of ALX1 (Homo sapiens, UniProt Q15699 118-204, L144V) (Q15699 118-204 L144V): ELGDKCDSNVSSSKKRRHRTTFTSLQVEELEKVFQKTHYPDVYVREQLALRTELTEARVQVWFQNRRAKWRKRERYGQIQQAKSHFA

ALX3 [5] = molecular target: ALX3 (Homo sapiens, UniProt O95076 139-225, N203Q)
Sequence of ALX3 (Homo sapiens, UniProt O95076 139-225, N203Q) (O95076 139-225 N203Q): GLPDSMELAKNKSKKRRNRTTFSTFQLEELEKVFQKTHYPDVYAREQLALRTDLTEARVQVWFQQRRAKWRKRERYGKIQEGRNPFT

SHOX [6] = molecular target: SHOX (Homo sapiens, UniProt O15266 103-189, R173C)
Sequence of SHOX (Homo sapiens, UniProt O15266 103-189, R173C) (O15266 103-189 R173C): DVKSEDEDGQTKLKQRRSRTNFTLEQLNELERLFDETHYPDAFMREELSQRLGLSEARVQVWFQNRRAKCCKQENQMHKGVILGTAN

ALX1 [7] = molecular target: ALX1 (Homo sapiens, UniProt Q15699 118-204, L144R)
Sequence of ALX1 (Homo sapiens, UniProt Q15699 118-204, L144R) (Q15699 118-204 L144R): as the sequence (Q15699 118-204 L144V) above, with V27R counted along it

ALX3 [8] = molecular target: ALX3 (Homo sapiens, UniProt O95076 139-225)
Sequence of ALX3 (Homo sapiens, UniProt O95076 139-225) (O95076 139-225): as the sequence (O95076 139-225 N203Q) above, with Q65N counted along it

PROP1 [9] = molecular target: PROP1 (Homo sapiens, UniProt O75360 56-141)
Sequence of PROP1 (Homo sapiens, UniProt O75360 56-141) (O75360 56-141): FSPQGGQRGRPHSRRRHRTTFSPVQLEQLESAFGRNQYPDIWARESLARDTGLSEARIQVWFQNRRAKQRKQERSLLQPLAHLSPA

HESX1 [10] = molecular target: HESX1 (Homo sapiens, UniProt Q9UBX0 95-180, R109Q)
Sequence of HESX1 (Homo sapiens, UniProt Q9UBX0 95-180, R109Q) (Q9UBX0 95-180 R109Q): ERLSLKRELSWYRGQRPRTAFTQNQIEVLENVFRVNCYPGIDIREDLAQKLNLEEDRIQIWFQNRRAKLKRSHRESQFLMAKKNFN

PROP1 [11] = molecular target: PROP1 (Homo sapiens, UniProt O75360 56-141, R99H)
Sequence of PROP1 (Homo sapiens, UniProt O75360 56-141, R99H) (O75360 56-141 R99H): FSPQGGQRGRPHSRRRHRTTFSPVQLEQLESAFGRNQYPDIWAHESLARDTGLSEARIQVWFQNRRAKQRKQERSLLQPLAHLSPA

ALX3 [12] = molecular target: ALX3 (Homo sapiens, UniProt O95076 139-225, L168Q)
Sequence of ALX3 (Homo sapiens, UniProt O95076 139-225, L168Q) (O95076 139-225 L168Q): as the sequence (O95076 139-225 N203Q) above, with L30Q, Q65N counted along it

HESX1 [13] = molecular target: HESX1 (Homo sapiens, UniProt Q9UBX0 95-180, P111T)
Sequence of HESX1 (Homo sapiens, UniProt Q9UBX0 95-180, P111T) (Q9UBX0 95-180 P111T): as the sequence (Q9UBX0 95-180 R109Q) above, with Q15R, P17T counted along it

ALX3 [14] = molecular target: ALX3 (Homo sapiens, UniProt O95076 139-225, L168V)
Sequence of ALX3 (Homo sapiens, UniProt O95076 139-225, L168V) (O95076 139-225 L168V): as the sequence (O95076 139-225 N203Q) above, with L30V, Q65N counted along it

PROP1 [15] = molecular target: PROP1 (Homo sapiens, UniProt O75360 56-141, F88S)
Sequence of PROP1 (Homo sapiens, UniProt O75360 56-141, F88S) (O75360 56-141 F88S): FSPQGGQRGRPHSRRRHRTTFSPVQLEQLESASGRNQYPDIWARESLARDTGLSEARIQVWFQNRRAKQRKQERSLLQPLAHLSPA

HESX1 [16] = molecular target: HESX1 (Homo sapiens, UniProt Q9UBX0 95-180, F115L)
Sequence of HESX1 (Homo sapiens, UniProt Q9UBX0 95-180, F115L) (Q9UBX0 95-180 F115L): as the sequence (Q9UBX0 95-180 R109Q) above, with Q15R, F21L counted along it

ALX1 [17] = molecular target: ALX1 (Homo sapiens, UniProt Q15699 118-204)
Sequence of ALX1 (Homo sapiens, UniProt Q15699 118-204) (Q15699 118-204): as the sequence (Q15699 118-204 L144V) above, with V27L counted along it

ALX3 [18] = molecular target: ALX3 (Homo sapiens, UniProt O95076 139-225, N203S)
Sequence of ALX3 (Homo sapiens, UniProt O95076 139-225, N203S) (O95076 139-225 N203S): as the sequence (O95076 139-225 N203Q) above, with Q65S counted along it

Sequence of MSX2 (P35548 130-214 R199I): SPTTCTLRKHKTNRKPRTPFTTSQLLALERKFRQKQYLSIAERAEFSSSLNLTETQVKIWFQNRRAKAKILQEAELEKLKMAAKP
Sequence of HESX1 (Homo sapiens, UniProt Q9UBX0 95-180, R165K) (Q9UBX0 95-180 R165K): as the sequence (Q9UBX0 95-180 R109Q) above, with Q15R, R71K counted along it
Sequence of HESX1 (Homo sapiens, UniProt Q9UBX0 95-180) (Q9UBX0 95-180): as the sequence (Q9UBX0 95-180 R109Q) above, with Q15R counted along it
Sequence of SHOX (Homo sapiens, UniProt O15266 103-189) (O15266 103-189): as the sequence (O15266 103-189 R173C) above, with C71R counted along it
Sequence of ALX4 (Q9H161 200-286 Q225E): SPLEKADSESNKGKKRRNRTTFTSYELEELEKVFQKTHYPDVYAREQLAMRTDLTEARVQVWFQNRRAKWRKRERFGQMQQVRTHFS

Sequence	binding signal (HESX1 [1])	binding signal (SHOX [2])	binding signal (ALX4)	binding signal (HESX1 [3])	binding signal (MSX2)	binding signal (ALX1 [4])	binding signal (ALX3 [5])	binding signal (SHOX [6])	binding signal (ALX1 [7])	binding signal (ALX3 [8])	binding signal (PROP1 [9])	binding signal (HESX1 [10])	binding signal (PROP1 [11])	binding signal (ALX3 [12])	binding signal (HESX1 [13])	binding signal (ALX3 [14])	binding signal (PROP1 [15])	binding signal (HESX1 [16])	binding signal (ALX1 [17])	binding signal (ALX3 [18])
CTAATTAC	13.2 upbm affinity estimate (log intensity, higher = more binding, comparable within an allelic series)	12.8 upbm affinity estimate (log intensity, higher = more binding, comparable within an allelic series)	13.8 upbm affinity estimate (log intensity, higher = more binding, comparable within an allelic series)	13.2 upbm affinity estimate (log intensity, higher = more binding, comparable within an allelic series)	13.2 upbm affinity estimate (log intensity, higher = more binding, comparable within an allelic series)	12.2 upbm affinity estimate (log intensity, higher = more binding, comparable within an allelic series)	8.37 upbm affinity estimate (log intensity, higher = more binding, comparable within an allelic series)	10.1 upbm affinity estimate (log intensity, higher = more binding, comparable within an allelic series)	11.8 upbm affinity estimate (log intensity, higher = more binding, comparable within an allelic series)	12.9 upbm affinity estimate (log intensity, higher = more binding, comparable within an allelic series)	12 upbm affinity estimate (log intensity, higher = more binding, comparable within an allelic series)	9.51 upbm affinity estimate (log intensity, higher = more binding, comparable within an allelic series)	12 upbm affinity estimate (log intensity, higher = more binding, comparable within an allelic series)	11 upbm affinity estimate (log intensity, higher = more binding, comparable within an allelic series)	11.8 upbm affinity estimate (log intensity, higher = more binding, comparable within an allelic series)	10.5 upbm affinity estimate (log intensity, higher = more binding, comparable within an allelic series)	7.85 upbm affinity estimate (log intensity, higher = more binding, comparable within an allelic series)	7.95 upbm affinity estimate (log intensity, higher = more binding, comparable within an allelic series)	12.9 upbm affinity estimate (log intensity, higher = more binding, comparable within an allelic series)	8.5 upbm affinity estimate (log intensity, higher = more binding, comparable within an allelic series)
GTAATTGA	12.5 upbm affinity estimate (log intensity, higher = more binding, comparable within an allelic series)	11.9 upbm affinity estimate (log intensity, higher = more binding, comparable within an allelic series)	12.8 upbm affinity estimate (log intensity, higher = more binding, comparable within an allelic series)	12.6 upbm affinity estimate (log intensity, higher = more binding, comparable within an allelic series)	12.5 upbm affinity estimate (log intensity, higher = more binding, comparable within an allelic series)	11.7 upbm affinity estimate (log intensity, higher = more binding, comparable within an allelic series)	8.3 upbm affinity estimate (log intensity, higher = more binding, comparable within an allelic series)	9.41 upbm affinity estimate (log intensity, higher = more binding, comparable within an allelic series)	11.2 upbm affinity estimate (log intensity, higher = more binding, comparable within an allelic series)	12.4 upbm affinity estimate (log intensity, higher = more binding, comparable within an allelic series)	11.3 upbm affinity estimate (log intensity, higher = more binding, comparable within an allelic series)	8.99 upbm affinity estimate (log intensity, higher = more binding, comparable within an allelic series)	11.5 upbm affinity estimate (log intensity, higher = more binding, comparable within an allelic series)	10.4 upbm affinity estimate (log intensity, higher = more binding, comparable within an allelic series)	11 upbm affinity estimate (log intensity, higher = more binding, comparable within an allelic series)	9.76 upbm affinity estimate (log intensity, higher = more binding, comparable within an allelic series)	7.49 upbm affinity estimate (log intensity, higher = more binding, comparable within an allelic series)	7.6 upbm affinity estimate (log intensity, higher = more binding, comparable within an allelic series)	12.3 upbm affinity estimate (log intensity, higher = more binding, comparable within an allelic series)	8.44 upbm affinity estimate (log intensity, higher = more binding, comparable within an allelic series)
CAATTAAC	13.1 upbm affinity estimate (log intensity, higher = more binding, comparable within an allelic series)	12.1 upbm affinity estimate (log intensity, higher = more binding, comparable within an allelic series)	13.5 upbm affinity estimate (log intensity, higher = more binding, comparable within an allelic series)	13.1 upbm affinity estimate (log intensity, higher = more binding, comparable within an allelic series)	13.1 upbm affinity estimate (log intensity, higher = more binding, comparable within an allelic series)	11.8 upbm affinity estimate (log intensity, higher = more binding, comparable within an allelic series)	8.37 upbm affinity estimate (log intensity, higher = more binding, comparable within an allelic series)	9.74 upbm affinity estimate (log intensity, higher = more binding, comparable within an allelic series)	11.5 upbm affinity estimate (log intensity, higher = more binding, comparable within an allelic series)	12.7 upbm affinity estimate (log intensity, higher = more binding, comparable within an allelic series)	11.6 upbm affinity estimate (log intensity, higher = more binding, comparable within an allelic series)	9.81 upbm affinity estimate (log intensity, higher = more binding, comparable within an allelic series)	11.8 upbm affinity estimate (log intensity, higher = more binding, comparable within an allelic series)	10.8 upbm affinity estimate (log intensity, higher = more binding, comparable within an allelic series)	11.7 upbm affinity estimate (log intensity, higher = more binding, comparable within an allelic series)	10.3 upbm affinity estimate (log intensity, higher = more binding, comparable within an allelic series)	7.68 upbm affinity estimate (log intensity, higher = more binding, comparable within an allelic series)	7.95 upbm affinity estimate (log intensity, higher = more binding, comparable within an allelic series)	12.5 upbm affinity estimate (log intensity, higher = more binding, comparable within an allelic series)	8.57 upbm affinity estimate (log intensity, higher = more binding, comparable within an allelic series)
CTCAATTA	12.7 upbm affinity estimate (log intensity, higher = more binding, comparable within an allelic series)	12 upbm affinity estimate (log intensity, higher = more binding, comparable within an allelic series)	13.1 upbm affinity estimate (log intensity, higher = more binding, comparable within an allelic series)	12.7 upbm affinity estimate (log intensity, higher = more binding, comparable within an allelic series)	12.7 upbm affinity estimate (log intensity, higher = more binding, comparable within an allelic series)	11.8 upbm affinity estimate (log intensity, higher = more binding, comparable within an allelic series)	8.29 upbm affinity estimate (log intensity, higher = more binding, comparable within an allelic series)	9.56 upbm affinity estimate (log intensity, higher = more binding, comparable within an allelic series)	11.5 upbm affinity estimate (log intensity, higher = more binding, comparable within an allelic series)	12.5 upbm affinity estimate (log intensity, higher = more binding, comparable within an allelic series)	11.5 upbm affinity estimate (log intensity, higher = more binding, comparable within an allelic series)	9.12 upbm affinity estimate (log intensity, higher = more binding, comparable within an allelic series)	11.6 upbm affinity estimate (log intensity, higher = more binding, comparable within an allelic series)	10.5 upbm affinity estimate (log intensity, higher = more binding, comparable within an allelic series)	11.2 upbm affinity estimate (log intensity, higher = more binding, comparable within an allelic series)	9.95 upbm affinity estimate (log intensity, higher = more binding, comparable within an allelic series)	7.64 upbm affinity estimate (log intensity, higher = more binding, comparable within an allelic series)	7.72 upbm affinity estimate (log intensity, higher = more binding, comparable within an allelic series)	12.4 upbm affinity estimate (log intensity, higher = more binding, comparable within an allelic series)	8.43 upbm affinity estimate (log intensity, higher = more binding, comparable within an allelic series)
CTAATTAG	14 upbm affinity estimate (log intensity, higher = more binding, comparable within an allelic series)	13.6 upbm affinity estimate (log intensity, higher = more binding, comparable within an allelic series)	14.6 upbm affinity estimate (log intensity, higher = more binding, comparable within an allelic series)	13.7 upbm affinity estimate (log intensity, higher = more binding, comparable within an allelic series)	13.6 upbm affinity estimate (log intensity, higher = more binding, comparable within an allelic series)	12.5 upbm affinity estimate (log intensity, higher = more binding, comparable within an allelic series)	8.69 upbm affinity estimate (log intensity, higher = more binding, comparable within an allelic series)	11.1 upbm affinity estimate (log intensity, higher = more binding, comparable within an allelic series)	12.1 upbm affinity estimate (log intensity, higher = more binding, comparable within an allelic series)	13 upbm affinity estimate (log intensity, higher = more binding, comparable within an allelic series)	12.4 upbm affinity estimate (log intensity, higher = more binding, comparable within an allelic series)	10.9 upbm affinity estimate (log intensity, higher = more binding, comparable within an allelic series)	12.6 upbm affinity estimate (log intensity, higher = more binding, comparable within an allelic series)	11.6 upbm affinity estimate (log intensity, higher = more binding, comparable within an allelic series)	12.5 upbm affinity estimate (log intensity, higher = more binding, comparable within an allelic series)	11.3 upbm affinity estimate (log intensity, higher = more binding, comparable within an allelic series)	8.3 upbm affinity estimate (log intensity, higher = more binding, comparable within an allelic series)	8.53 upbm affinity estimate (log intensity, higher = more binding, comparable within an allelic series)	13.2 upbm affinity estimate (log intensity, higher = more binding, comparable within an allelic series)	8.81 upbm affinity estimate (log intensity, higher = more binding, comparable within an allelic series)
GGCAATTA	12.3 upbm affinity estimate (log intensity, higher = more binding, comparable within an allelic series)	11.7 upbm affinity estimate (log intensity, higher = more binding, comparable within an allelic series)	12.9 upbm affinity estimate (log intensity, higher = more binding, comparable within an allelic series)	12.4 upbm affinity estimate (log intensity, higher = more binding, comparable within an allelic series)	12.9 upbm affinity estimate (log intensity, higher = more binding, comparable within an allelic series)	11.4 upbm affinity estimate (log intensity, higher = more binding, comparable within an allelic series)	8.35 upbm affinity estimate (log intensity, higher = more binding, comparable within an allelic series)	9.38 upbm affinity estimate (log intensity, higher = more binding, comparable within an allelic series)	11 upbm affinity estimate (log intensity, higher = more binding, comparable within an allelic series)	12.2 upbm affinity estimate (log intensity, higher = more binding, comparable within an allelic series)	11.1 upbm affinity estimate (log intensity, higher = more binding, comparable within an allelic series)	8.87 upbm affinity estimate (log intensity, higher = more binding, comparable within an allelic series)	11.3 upbm affinity estimate (log intensity, higher = more binding, comparable within an allelic series)	10.3 upbm affinity estimate (log intensity, higher = more binding, comparable within an allelic series)	10.9 upbm affinity estimate (log intensity, higher = more binding, comparable within an allelic series)	9.79 upbm affinity estimate (log intensity, higher = more binding, comparable within an allelic series)	7.46 upbm affinity estimate (log intensity, higher = more binding, comparable within an allelic series)	7.6 upbm affinity estimate (log intensity, higher = more binding, comparable within an allelic series)	12 upbm affinity estimate (log intensity, higher = more binding, comparable within an allelic series)	8.36 upbm affinity estimate (log intensity, higher = more binding, comparable within an allelic series)
TCAATTAA	13.4 upbm affinity estimate (log intensity, higher = more binding, comparable within an allelic series)	12.4 upbm affinity estimate (log intensity, higher = more binding, comparable within an allelic series)	13.8 upbm affinity estimate (log intensity, higher = more binding, comparable within an allelic series)	13.2 upbm affinity estimate (log intensity, higher = more binding, comparable within an allelic series)	12.8 upbm affinity estimate (log intensity, higher = more binding, comparable within an allelic series)	12 upbm affinity estimate (log intensity, higher = more binding, comparable within an allelic series)	8.44 upbm affinity estimate (log intensity, higher = more binding, comparable within an allelic series)	9.85 upbm affinity estimate (log intensity, higher = more binding, comparable within an allelic series)	11.7 upbm affinity estimate (log intensity, higher = more binding, comparable within an allelic series)	12.7 upbm affinity estimate (log intensity, higher = more binding, comparable within an allelic series)	11.6 upbm affinity estimate (log intensity, higher = more binding, comparable within an allelic series)	9.91 upbm affinity estimate (log intensity, higher = more binding, comparable within an allelic series)	12 upbm affinity estimate (log intensity, higher = more binding, comparable within an allelic series)	11 upbm affinity estimate (log intensity, higher = more binding, comparable within an allelic series)	11.9 upbm affinity estimate (log intensity, higher = more binding, comparable within an allelic series)	10.5 upbm affinity estimate (log intensity, higher = more binding, comparable within an allelic series)	7.83 upbm affinity estimate (log intensity, higher = more binding, comparable within an allelic series)	7.87 upbm affinity estimate (log intensity, higher = more binding, comparable within an allelic series)	12.6 upbm affinity estimate (log intensity, higher = more binding, comparable within an allelic series)	8.6 upbm affinity estimate (log intensity, higher = more binding, comparable within an allelic series)
